In PubChem BioAssay:
Where “and” joins values, the source holds several entries; their conditions need not be identical. Equal entries are not always repeated. Calls of active or inactive are those of the source.

Legend:
Albumin (Bos taurus) = Albumin (Bos taurus) (UniProt P02769); experiment: compounds binding labelled BSA control protein – biochemical, small-molecule microarray, Alexa647 label, 635/667 nm fluorescence, artefact control for SMM control protein annotation, profiling panel (AID 1118); settings: BSA-A647 binding, fluorescence 635 nm, higher = more signal;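 further: score merges 667 nm emission intensity and signal-to-noise per printed compound spot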
Albumin (Bos taurus), sequence (P02769 whole entry, looked up): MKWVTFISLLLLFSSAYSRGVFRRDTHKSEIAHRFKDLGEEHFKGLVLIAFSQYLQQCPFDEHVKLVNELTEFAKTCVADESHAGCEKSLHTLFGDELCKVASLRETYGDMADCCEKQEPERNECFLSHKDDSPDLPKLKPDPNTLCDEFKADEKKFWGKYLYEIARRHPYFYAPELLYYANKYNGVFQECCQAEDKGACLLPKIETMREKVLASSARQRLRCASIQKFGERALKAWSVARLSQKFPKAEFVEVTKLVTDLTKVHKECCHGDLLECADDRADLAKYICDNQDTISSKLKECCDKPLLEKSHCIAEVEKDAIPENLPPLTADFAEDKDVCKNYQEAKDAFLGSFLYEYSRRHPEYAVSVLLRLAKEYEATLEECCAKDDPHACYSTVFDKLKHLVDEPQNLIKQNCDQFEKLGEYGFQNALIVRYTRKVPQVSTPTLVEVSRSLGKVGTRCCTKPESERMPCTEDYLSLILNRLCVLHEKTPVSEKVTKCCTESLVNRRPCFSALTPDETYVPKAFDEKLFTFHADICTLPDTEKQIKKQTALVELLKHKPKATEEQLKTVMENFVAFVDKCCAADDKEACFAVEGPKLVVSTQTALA

[1] = probe aXIP binding to arrayed compounds – biochemical, NeuroSMM set, 635/667 nm fluorescence, primary screen (AID 1119); settings: small-molecule microarray, higher = more signal, called active from +8 up or from −8 down;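 further: probe is the protein aXip251-270 applied at 1 µg/mL to compound-printed slides; binding of probe to printed compounds measured as 667 nm fluorescence plus signal to noise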
[2] = probe aNOTCH3 binding on compound microarray – biochemical, small-molecule microarray, 635/667 nm fluorescence, primary screen (AID 1120); settings: higher = more signal;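 further: probe is a biotin-tagged antibody raised against NOTCH3 rather than NOTCH3 protein; score merges spot fluorescence near 667 nm with spot signal to noise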
[3] = probe aNOTCH2 binding on compound microarray – biochemical, small-molecule microarray, 635/667 nm fluorescence, primary screen (AID 1121); settings: higher = more signal;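 further: score merges feature fluorescence read at 667 nm with its signal to noise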
[4] = target: Carbonic anhydrase 2 (Homo sapiens) (UniProt P00918); experiment: compounds binding carbonic anhydrase 2 – biochemical, small-molecule microarray, Alexa647-labelled CAII, profiling panel (AID 1122); settings: CAII-A647 binding fluorescence, higher = more signal
[5] = COS7 lysate on small-molecule microarray, probe aHis, 635 nm (AID 1123); settings: COS7 cell lysate, fluorescence, higher = more signal;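 further: z-score combines 667nm fluorescence intensity with signal-to-noise per printed compound spot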
[6] = probe aLAP1 signal on lysate-treated microarray – cell lysate, small-molecule microarray, COS7 lysate, primary screen (AID 1124); settings: probe aLAP1, fluorescence, higher = more signal;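 further: lysate comes from COS7 cells expressing LAP1 and is applied at 0.3 µg/mL; score merges spot fluorescence near 667 nm with signal-to-noise over triplicate slides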
Sam68 (KHDRBS1) = experiment: compounds binding KHDRBS1 protein – biochemical, small-molecule microarray, 635 nm fluorescence, primary screen (AID 1125); settings: higher = more signal;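 further: score merges 667 nm channel intensity with signal to noise over triplicate slides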
[7] = system: Chordin-like protein 2 (CHRDL2); experiment: compounds binding chordin-like 2 – biochemical, small-molecule microarray, 635 nm fluorescence, primary screen (AID 1126); settings: fluorescence 635 nm, higher = more signal;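 further: printed compound slides probed with Chrdl2 protein at 4 µg/mL for 1 h at 4 C; score merges 667 nm emission intensity with signal to noise over three replicate slides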
[8] = target: Concanavalin-A (Canavalia ensiformis) (UniProt P02866); experiment: compounds binding concanavalin A lectin – biochemical, small-molecule microarray, Alexa647 label, 635 nm, artefact control for SMM control protein annotation, primary screen (AID 1127); settings: ConA-A647 binding fluorescence, higher = more signal;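 further: z combines 667 nm emission intensity with signal-to-noise across three replicate slides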
Concanavalin-A (Canavalia ensiformis), sequence (P02866 whole entry, looked up): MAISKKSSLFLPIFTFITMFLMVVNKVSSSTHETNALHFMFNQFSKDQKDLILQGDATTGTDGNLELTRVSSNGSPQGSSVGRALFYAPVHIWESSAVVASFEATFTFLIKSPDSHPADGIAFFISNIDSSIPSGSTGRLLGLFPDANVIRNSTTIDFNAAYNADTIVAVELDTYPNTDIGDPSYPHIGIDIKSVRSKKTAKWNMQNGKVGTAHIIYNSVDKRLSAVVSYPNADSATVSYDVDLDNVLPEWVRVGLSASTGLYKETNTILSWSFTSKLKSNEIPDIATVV

[9] = compounds binding Alexa647 anti-His antibody – biochemical, small-molecule microarray, 635 nm fluorescence, artefact control for SMM control protein annotation, primary screen (AID 1128); settings: higher = more signal;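 further: score merges feature fluorescence with signal-to-noise for each printed compound spot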
[10] = system: Human papillomavirus type 1a E7 protein (residues 1-88); experiment: HPV1a E7 small-molecule binders, primary screen, biochemical, small-molecule microarray, residues 1-88, 635 nm (AID 1129); settings: small-molecule microarray binding, fluorescence 635 nm; higher = more signal
[11] = target: Focal adhesion kinase 1 (Homo sapiens) (UniProt Q05397); experiment: PTK2 protein binding on printed compound slides – biochemical, small-molecule microarray, 635/667 nm fluorescence, BSA, DTT, primary screen (AID 1130); settings: 635 nm fluorescence, higher = more signal;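 further: composite of spot emission at 667 nm and signal to noise over triplicate slides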
Focal adhesion kinase 1 (Homo sapiens), sequence (Q05397 whole entry, looked up): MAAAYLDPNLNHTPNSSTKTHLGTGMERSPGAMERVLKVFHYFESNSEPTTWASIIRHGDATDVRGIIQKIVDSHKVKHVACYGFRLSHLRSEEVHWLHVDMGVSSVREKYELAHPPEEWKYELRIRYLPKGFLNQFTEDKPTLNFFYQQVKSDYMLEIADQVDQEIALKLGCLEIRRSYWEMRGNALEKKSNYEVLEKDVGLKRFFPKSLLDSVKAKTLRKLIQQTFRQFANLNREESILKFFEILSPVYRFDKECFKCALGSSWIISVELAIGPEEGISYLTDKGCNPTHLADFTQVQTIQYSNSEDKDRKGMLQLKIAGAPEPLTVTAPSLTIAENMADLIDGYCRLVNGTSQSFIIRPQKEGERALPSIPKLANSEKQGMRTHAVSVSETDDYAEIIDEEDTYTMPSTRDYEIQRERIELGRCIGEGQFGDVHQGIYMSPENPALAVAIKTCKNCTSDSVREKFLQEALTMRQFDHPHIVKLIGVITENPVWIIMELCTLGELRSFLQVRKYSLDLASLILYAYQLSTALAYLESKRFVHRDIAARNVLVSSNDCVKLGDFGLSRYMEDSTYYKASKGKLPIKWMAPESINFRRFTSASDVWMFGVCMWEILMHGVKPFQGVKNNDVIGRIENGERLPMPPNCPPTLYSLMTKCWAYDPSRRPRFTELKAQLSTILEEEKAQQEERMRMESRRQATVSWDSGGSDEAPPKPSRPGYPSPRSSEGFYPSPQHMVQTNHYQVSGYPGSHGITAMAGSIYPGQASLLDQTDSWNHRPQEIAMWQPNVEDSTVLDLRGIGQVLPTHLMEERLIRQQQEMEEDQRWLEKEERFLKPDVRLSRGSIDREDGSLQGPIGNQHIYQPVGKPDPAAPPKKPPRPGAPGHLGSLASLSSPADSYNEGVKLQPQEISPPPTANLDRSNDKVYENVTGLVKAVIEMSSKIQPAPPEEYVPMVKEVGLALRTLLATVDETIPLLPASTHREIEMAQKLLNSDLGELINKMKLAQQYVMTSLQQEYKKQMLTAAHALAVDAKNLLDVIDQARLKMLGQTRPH

[12] = system: Fibrinogen (Alexa647-labelled); experiment: Alexa647-fibrinogen binding to printed small molecules – biochemical, small-molecule microarray, 635/667 nm fluorescence, artefact control for SMM control-protein annotation, profiling panel (AID 1131); settings: fibrinogen-A647 binding fluorescence, higher = more signal;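 further: z-score merges 667 nm fluorescence with per-spot signal-to-noise over triplicate slides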
[13] = target: Follistatin (Homo sapiens) (UniProt P19883); experiment: FST protein binding to printed compounds – biochemical, small-molecule microarray, 635/667 nm fluorescence, primary screen (AID 1132); settings: 635 nm fluorescence, higher = more signal
Follistatin (Homo sapiens), sequence (P19883 whole entry, looked up): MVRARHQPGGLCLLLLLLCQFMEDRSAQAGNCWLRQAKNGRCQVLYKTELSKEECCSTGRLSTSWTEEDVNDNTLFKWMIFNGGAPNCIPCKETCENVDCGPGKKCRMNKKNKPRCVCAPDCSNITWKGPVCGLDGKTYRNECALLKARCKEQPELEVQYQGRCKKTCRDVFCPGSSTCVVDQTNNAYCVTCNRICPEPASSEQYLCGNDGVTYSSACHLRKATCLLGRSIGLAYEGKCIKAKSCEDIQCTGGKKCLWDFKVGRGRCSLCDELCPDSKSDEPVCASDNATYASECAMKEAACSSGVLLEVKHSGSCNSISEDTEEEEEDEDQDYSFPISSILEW

[14] = target: Fibroblast growth factor 2 (Homo sapiens) (UniProt P09038); experiment: basic fibroblast growth factor binding to printed compounds – biochemical, small-molecule microarray, 635/667 nm fluorescence, primary screen (AID 1133); settings: FGF2, fluorescence 635/667, higher = more signal
Fibroblast growth factor 2 (Homo sapiens), sequence (P09038 whole entry, looked up): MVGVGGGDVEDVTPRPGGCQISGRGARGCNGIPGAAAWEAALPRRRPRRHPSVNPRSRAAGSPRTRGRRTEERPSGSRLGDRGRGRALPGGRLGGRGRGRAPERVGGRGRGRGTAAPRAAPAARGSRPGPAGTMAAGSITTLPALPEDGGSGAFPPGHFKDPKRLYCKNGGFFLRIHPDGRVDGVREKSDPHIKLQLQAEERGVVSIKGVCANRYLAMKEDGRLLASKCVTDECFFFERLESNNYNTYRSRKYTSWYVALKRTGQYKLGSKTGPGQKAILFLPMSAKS

[15] = JC-1 mitochondrial potential readout, lung cancer cells – cell-based, A549, JC-1 fluorescence, basal, 24 h, 100 nL, profiling panel (AID 1138); settings: higher = more signal;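 further: A549 lung adenocarcinoma cells under basal conditions with no added stimulus; test concentration not given here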
Lefty1 = Lefty1 protein binding to printed compounds – biochemical, small-molecule microarray, 635/667 nm fluorescence, primary screen (AID 1139); settings: fluorescence 635/667, higher = more signal
[16] = system: wheat germ agglutinin (Triticum aestivum), Alexa647-labelled; experiment: Alexa647-WGA lectin binding to printed small molecules – biochemical, small-molecule microarray, 635/667 nm fluorescence, artefact control for SMM control-protein annotation, profiling panel (AID 1140); settings: WGA-A647 binding, 635 nm fluorescence, higher = more signal;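 further: score merges 667 nm feature emission with signal to noise over triplicate slides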
[17] = target: Luciferin 4-monooxygenase (Photinus pyralis) (UniProt P08659); experiment: inhibition of purified Photinus pyralis luciferase – biochemical, luminescence, purified enzyme, 2006 set, primary screen (AID 1141); settings: purified firefly luciferase, SteadyGlo luminescence, 30 min; higher = more signal, called active from +8 up or from −8 down;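 further: cell-free assay with purified firefly luciferase at 100 ng per well in PBS; test concentration not given here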
Luciferin 4-monooxygenase (Photinus pyralis), sequence (P08659 whole entry, looked up): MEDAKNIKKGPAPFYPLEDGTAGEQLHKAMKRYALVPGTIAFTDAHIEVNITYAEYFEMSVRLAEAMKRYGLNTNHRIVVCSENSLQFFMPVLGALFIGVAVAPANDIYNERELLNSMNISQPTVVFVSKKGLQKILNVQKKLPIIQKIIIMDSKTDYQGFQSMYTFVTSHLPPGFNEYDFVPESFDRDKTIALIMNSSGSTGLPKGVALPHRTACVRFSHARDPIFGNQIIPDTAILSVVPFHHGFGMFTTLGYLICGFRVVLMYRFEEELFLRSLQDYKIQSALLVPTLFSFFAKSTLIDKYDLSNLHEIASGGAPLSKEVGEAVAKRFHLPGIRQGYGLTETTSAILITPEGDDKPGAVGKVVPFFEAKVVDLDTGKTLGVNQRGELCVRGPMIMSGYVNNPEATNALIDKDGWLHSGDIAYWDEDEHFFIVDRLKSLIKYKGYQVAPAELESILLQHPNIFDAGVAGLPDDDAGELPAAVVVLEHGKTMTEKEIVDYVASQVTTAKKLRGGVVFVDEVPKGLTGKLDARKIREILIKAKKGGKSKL

SMILES	composite z-score (Albumin (Bos taurus))	composite Z-score [1]	composite z-score [2]	composite z-score [3]	composite z-score [4]	composite z-score [5]	composite z-score [6]	composite z-score (Sam68 (KHDRBS1))	composite z-score [7]	composite z-score [8]	composite z-score [9]	composite z-score [10]	composite z-score [11]	composite z-score [12]	composite z-score [13]	composite z-score [14]	z-score [15]	composite z-score (Lefty1)	composite z-score [16]	z-score [17]
C=CCN(CCCCC)C(=O)C1N(c2ccc(CCO)cc2)C(=O)C2C(C(=O)O)C3C=CC21O3 (stereo not given)	0.193 and 0.344	-1.27 (inactive) and -0.154 (inactive)	-0.474 and 0.157	-0.127 and -0.0716	-0.349 and 0.574	-0.632 and -0.323	-0.18 and -1.2	-0.393 and -0.951	-0.914 and -1.38	-1.1 and -1.15	-1.26 and -0.352	-1.44 and -0.943	-0.886 and -0.776	-0.916 and -0.657	-0.974 and -0.877	-0.989 and -0.883	0.157 and -0.0775	-1.47 and -0.885	0.961 and -0.241	-0.929 (inactive) and -0.832 (inactive)
C[C@@H]1CC[C@H]2C(=O)NC[C@@H](O)CN2[C@H]1c1ccc(Br)cc1	0.446 and -0.624	-0.312 (inactive) and 0.171 (inactive)	-0.0598 and -0.207	-0.14 and -0.046	0.702 and -0.138	0.703 and 0.229	-0.172 and -0.0957	-0.46 and 0.119	-0.119 and 0.127	0.407 and -0.416	-0.035 and -0.372	-0.165 and -0.298	0.0377 and -0.438	-0.0102 and 0.0552	-0.175 and -0.142	0.0825 and 0.314	-0.386 and 1.68	0.396 and 0.0488	-0.2 and -0.0411	0.29 (inactive) and -0.467 (inactive)
CC(C)CCN1CCc2nc(-c3ccccc3)c3c(c2C1)CO[C@@H](C)C3	0.69	-0.835 (inactive)	-0.0362	-0.16	0.15	0.463	-0.616	1.06	0.656	0.263	0.554	0.669	0.304	0.436	0.785	0.528	1.19	0.631	0.931	-1.17 (inactive)
C=CCN(CCCCC)C(=O)C1N(C(C)(C)CO)C(=O)C2C(C(=O)O)C3C=CC21O3 (stereo not given)	-0.544 and -0.85	0.159 (inactive) and -0.421 (inactive)	-0.484 and -0.372	-0.112 and -0.0984	0.196 and 0.327	-1.14 and -0.703	-0.385 and 0.137	-1.11 and -1.2	-1.84 and -2.83	-1.83 and -1.31	-0.608 and -2.12	-0.943 and -0.793	-0.132 and -1.41	-2.7 and -1.18	-1.39 and -2.44	-2.46 and -1.74	-0.401 and 0.244	-1.1 and -1.42	-0.356 and -1.51	0.169 (inactive) and 0.977 (inactive)
C=CCN(CCCC)C(=O)C(c1cccs1)N(C(=O)/C=C\C(=O)O)c1c(Cl)cccc1CO (stereo not given)	-0.854 and -0.198	-0.089 (inactive) and 0.339 (inactive)	-0.589 and -0.431	-0.162 and -0.147	-0.3 and 0.0384	-0.99 and -0.632	-0.307 and 0.993	-0.843 and -1.73	-4.02 and -2.94	-3.43 and -2.5	-0.71 and -0.792	-0.925 and -1.1	-0.859 and 1.27	-2.84 and -3.52	-2.44 and -1.69	-2.72 and -1.18	-0.107 and -0.132	-2.81 and -2.2	-0.178 and -0.7	1.01 (inactive) and 0.833 (inactive)
